From PubChem BioAssay AID588852 (The Scripps Research Institute Molecular Screening Center, 2011)
Out of some 360,000 compounds screened, about 4,600 (1.3%) were called active. The full list was thinned out, with actives kept by preference. A number with no mark means an inactive call.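 Rule for the calls: active = percent inhibition above its own plate's cutoff, namely the mean of that plate's compound wells plus 3 SD; inactive = the rest.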

Molecular target: Muscarinic acetylcholine receptor M1 (Homo sapiens) (UniProt P11229)
Assay: human M1 muscarinic receptor antagonists, primary screen, CHO-K1 cells, Fluo-8 calcium fluorescence, 1536-well (AID 588852);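 note: peak over basal fluorescence ratio during 140 s after agonist addition; 0% = ACh EC80 plus DMSO and 100% = DMSO alone without agonist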
Conditions: CHO-K1 hM1, Fluo-8 calcium fluorescence, ACh EC80 antagonist; at 3 µM; active compounds read high

Sequence of Muscarinic acetylcholine receptor M1 (Homo sapiens) (P11229 whole entry, looked up): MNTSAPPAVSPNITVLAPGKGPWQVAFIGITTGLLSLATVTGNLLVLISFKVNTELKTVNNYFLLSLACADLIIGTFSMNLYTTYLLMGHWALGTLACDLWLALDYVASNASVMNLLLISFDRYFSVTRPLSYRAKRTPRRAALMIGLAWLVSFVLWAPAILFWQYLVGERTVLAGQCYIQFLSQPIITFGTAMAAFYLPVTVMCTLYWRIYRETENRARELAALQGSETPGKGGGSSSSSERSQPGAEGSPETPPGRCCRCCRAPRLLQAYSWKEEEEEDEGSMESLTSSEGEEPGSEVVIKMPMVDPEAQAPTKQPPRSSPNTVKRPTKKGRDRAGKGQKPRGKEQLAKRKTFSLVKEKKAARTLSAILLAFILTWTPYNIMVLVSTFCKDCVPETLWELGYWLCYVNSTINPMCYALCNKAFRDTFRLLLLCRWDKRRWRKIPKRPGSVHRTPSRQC

Structure (SMILES)	inhibition
CCCCC[C@H]1CN(C2CCCCC2)C(=O)[C@@H]1CC(=O)NCc1ccc(OC)cc1	-1.3%
CSCCC(NC(=O)c1ccco1)C(=O)NCCc1ccc(F)cc1 (stereo not given)	4.11%
Cc1nnc(SC(C)C(=O)c2c[nH]c3ccccc23)n1C1CC1 (stereo not given)	2.35%
CCOc1ccccc1CN1CCN(C2CCC2)CC1CCO (stereo not given)	-17.7%
CN(Cc1cnccn1)C(=O)c1cc(COc2cccc(C(F)(F)F)c2)on1	-11.2%
CN1CCC(OC(=O)COc2ccc(Cl)cc2Cl)CC1	51.8% (active)
CN(C)Cc1ccccc1C1(O)c2ccccc2CSc2ccccc21 (stereo not given)	20.6%
CCC(C)C(CO)NC(=O)/C=C/[C@H]1O[C@@H](n2cnc3c(NC(=O)c4ccccc4)ncnc32)[C@H](O)[C@@H]1O (stereo not given in full)	3.77%
COc1cc(/C=C/C(=O)N2c3ccccc3Sc3ccc(C(F)(F)F)cc32)cc(OC)c1OC	-6.22%
COc1ccc(C(=O)NC2CC(C)(C)Cc3c2cnn3-c2ccccc2C)o1 (stereo not given)	0.26%
Cc1ccccc1OCC(=O)NNC(=O)c1cc(S(=O)(=O)N(C)C)ccc1N1CCCC1	-9.89%
Cc1cc([N+](=O)[O-])nn1CC(=O)Nc1ccc(Cc2ccncc2)cc1	28.3% (active)
COc1ccc(CNC(=O)COC(=O)c2ccc(C)c(S(=O)(=O)N3CCOCC3)c2)cc1OC	-2.56%
CCOC(=O)c1ccn(S(=O)(=O)c2ccc(C)cc2)c1-c1ccccc1	13.3%
CCOC(=O)c1ccc(-c2ccc3ncnc(N(C)Cc4sccc4C)c3c2)o1	-1.82%
CC(C)c1ccc(NC(=O)Cn2ncc3ccccc32)cc1	-20.8%
CCOc1ccc(CCN2C(=S)N([C@@H](CC(C)C)CN3CCC[C@@H]3CN3C(=S)NC[C@@H]3Cc3ccc(O)cc3)C[C@@H]2CC(C)C)cc1	5.64%
Cc1ccccc1NC(=O)CSC1=NCCN1	-2.31%
CC(=O)Nc1ccc(Nc2ncnc3c2nnn3Cc2ccccc2Cl)cc1	-1.5%
CCn1ccnc1CNC(=O)CC1C(=O)NCCN1CCCc1ccccc1 (stereo not given)	-10.2%
Cn1cc(CN2CCCCC2c2ccccn2)c(-c2ccc3c(c2)OCCO3)n1 (stereo not given)	-3.05%
N=c1c2c3c(sc2ncn1CCCN1CCOCC1)CCCCC3	1.24%
CCCCN1C(=O)/C(=C/C=C2/C=Cc3ccccc3N2CC)SC1=S	-7.59%

Structure (SMILES)	inhibition
COc1ccccc1C(CNC(=O)c1cccc(NS(=O)(=O)c2ccc(Br)cc2)c1)N(C)C (stereo not given)	99.2% (active)
Cc1ccc(C)c(S(=O)(=O)N2CCN(CC(=O)Nc3ccc([N+](=O)[O-])cc3)CC2)c1	9.07%
Cc1ccc(C)c(N2CCN(C(=O)CCCn3c(=O)c4cccn4c4cccnc43)CC2)c1	-0.03%
COCCNc1nc(NCc2ccc(NC(C)=O)cc2)c2sccc2n1	-8.59%
Cc1ccc(C(=O)NCC(=O)OCc2nnc(-c3ccccc3)o2)cc1	-11.3%
COc1ccc(-c2cc(C(=O)N(C)Cc3ccccc3)c3ccccc3n2)cc1	41% (active)
C/C=C(\C)C(=O)NCCN1C2=NC[C@H](Cc3ccc(O)cc3)N2C[C@@H]1Cc1ccc(OC)cc1	-3.4%
COc1ccccc1N1CCN(CC(=O)Nc2ccnn2C2CCCC2)CC1	-12.8%
Cc1onc(-c2ccccc2)c1-c1nnc(COC(=O)c2ccc(N(C)C)cc2)o1	99.9% (active)
CC(C(=O)c1ccc(-c2ccccc2)cc1)[n+]1cccc(Br)c1 (stereo not given)	35.1% (active)
CCCC(=O)N1CCC1(C)C(=O)NCc1ccc(SC)cc1 (stereo not given)	-8.63%
O=C(Nc1cc(Br)ccc1F)c1nc[nH]c1C(=O)NCc1ccccc1	-2.93%
CC1CCC2CCCCC2N1C(=O)c1cc([N+](=O)[O-])cc([N+](=O)[O-])c1 (stereo not given)	-3.75%
CC(=NNC(=O)c1ccc2nc[nH]c2c1)c1ccc(Br)cc1	35.2% (active)
O=C(NNS(=O)(=O)c1ccc(Cl)cc1)C1CCN(Cc2ccccc2)CC1	57.4% (active)
CCOc1ccc(Nc2nc(Cc3nnc(SCC(=O)c4ccc(C)cc4)o3)cs2)cc1	13% (active)
NC(Cc1ccc(F)cc1)c1csc(Nc2nncc3ccccc23)n1 (stereo not given)	-3.42%
CCC(=O)Nc1cc(C(F)(F)F)ccc1N1CCCC1	3.67%
CC(=O)N1CCCc2cc(S(=O)(=O)CCC(=O)N3CCN(c4ccccc4)CC3)ccc21	-7.27%
CCOC(=O)Nc1ccc2c(c1)N(C(=O)CCCl)c1ccccc1[S@]2=O	-17.2%
CCCCN1CC(N2CCN(Cc3cccc(C)c3)CC2)CS1(=O)=O (stereo not given)	8.04%
CCSC(C)CC1C/C(=N/O)c2c(C)noc2C1 (stereo not given)	46.6% (active)
COc1ccccc1S(=O)(=O)NCc1ccc(C(=O)N(C)Cc2ccc(F)cc2)cc1	-14.8%

Structure (SMILES)	inhibition
COc1ccc(NC(=O)COC(=O)C2COc3ccccc3O2)cc1 (stereo not given)	-2.48%
COc1ccc(NC(=O)/C(N=Nc2cccc(S(=O)(=O)Nc3ccc(SC(F)F)cc3)c2)=C(\C)O)cc1	-7.35%
C=Cn1cc[n+](CC(=O)c2ccc(OC)c(OC)c2)c1	8.24%
CCOC(=O)c1cccc(NC(=O)CN2C(=O)C3CC=CCC3C2=O)c1 (stereo not given)	-6.58%
CN1CCN(c2ccc([N+](=O)[O-])c(Sc3nc4ccccc4[nH]3)c2)CC1	-0.69%
Cc1cn([C@H]2C[C@H](O)[C@@H](/C=C/C(=O)NCCCc3ccccc3)O2)c(=O)[nH]c1=O	-25.2%
CC(=O)Nc1ccc(C(=O)CSc2nnc(Cc3ccccc3)o2)cc1	-12.2%
COC(=O)c1ccc2nc(-c3ccc(OC)c(OC)c3)c(Cc3ccccc3)n2c1	-24%
O=C(c1ccccc1Oc1ccccc1)N1CCN(c2ccc(F)cc2)CC1	4.1%
Cc1cc(=O)oc2cc(OCC3CC(c4ccccc4Cl)=NO3)ccc12 (stereo not given)	-6.21%
FC(F)(F)c1cccc(NC(=S)Nc2cccc(Cl)c2)c1	27.5% (active)
Cc1ccc(-c2nc(C#N)c(NCCCn3ccnc3)o2)cc1	-17.5%
O=C(NC1CCCCC1)C1CCC(CNS(=O)(=O)c2ccccc2)CC1 (stereo not given)	2.63%
CCCc1nnc(SCC(=O)Nc2ccc(C(=O)OCC)cc2)o1	9%
Cc1ccc(C)c(S(=O)(=O)N2CCN(c3ncnc4sccc34)CC2)c1	34.7% (active)
Cc1nc2ccccc2cc1OCc1ccc(F)cc1	18% (active)
O=C(COC(=O)/C=C/c1ccc(Br)o1)Nc1cccc(S(=O)(=O)N2CCOCC2)c1	-15.6%
Cc1cc2cc3c(cc2nc1SCC(=O)Nc1c(C)cccc1C)CCC3	-12.5%
C/C(O)=C\c1nc(=O)c2c(C)cc(C)nc2n1-c1ccccc1	-3.66%
COC(=O)c1ccc(NC(=O)CSc2nnc(CNc3ccc(OC)cc3)n2C)cc1	64.6% (active)
CC(C)C[C@H]1CNC(=S)N1C[C@H]1CCCN1C[C@H](Cc1ccc(O)cc1)N1C[C@H](Cc2ccc(O)cc2)N(CC2CCCCC2)C1=S	1.57%
Cc1ccc(C(=O)Nc2ncccc2C)cc1S(=O)(=O)N1CCOCC1	-9.39%
Cc1ccc(CN(C)C[C@@H]2OCc3cnnn3CCCC(=O)N([C@@H](C)CO)C[C@H]2C)cc1	-6.67%

Structure (SMILES)	inhibition
COc1ccccc1C(CNC(=O)c1ccc(C)c(S(=O)(=O)N2CCCCC2)c1)N(C)C (stereo not given)	101% (active)
O=C(CC[C@H]1O[C@@H](n2ccc(=O)[nH]c2=O)[C@H](O)[C@@H]1O)N[C@H](Cc1ccccc1)C(=O)NCc1ccco1	-4.88%
O=S1(=O)CCN(Cc2ccccc2)CC1	-8.4%
OCC1(CCc2ccccc2)CCN(Cc2ccc3nsnc3c2)CC1	-4.82%
CC(C)c1ccc(N2CC(C(=O)Nc3nccs3)CC2=O)cc1 (stereo not given)	12.6%
CC(C)CN(C(=O)c1ccc2c(c1)OCO2)C1CCS(=O)(=O)C1 (stereo not given)	6.67%
COc1ccc(CC(N)c2csc(NC(=O)NC(c3ccccc3)c3ccccc3)n2)cc1 (stereo not given)	-1.87%
CN1CCN(NC(=O)c2ccc(S(=O)(=O)N3CCCCCC3)cc2)CC1	-2.56%
C/C(=N\NC(=S)NCc1ccccc1)C1CCCCC1	-9.74%
O=C(C=CC(=O)Nc1ccc(F)cc1F)Nc1ccc(F)cc1F	-4.83%
CC(NC(=O)Nc1ccccc1)c1ccccc1 (stereo not given)	-2.37%
C=CCN(c1ccc(Cl)cc1)S(=O)(=O)c1cccc(C(=O)OCC(=O)N(C)C)c1	-8.38%
CN1/C(=c2/s/c(=C3/C(=O)N(c4ccccc4)NC3=Nc3ccccc3)n(C)c2=O)C(C)(C)c2ccccc21	12.2%
COc1ccccc1Oc1ccc(S(=O)(=O)Nc2cccnc2)cc1	35.1% (active)
COc1cccc(NC(=O)CN(C)C(=O)CSCc2nc3scc(-c4cccs4)c3c(=O)[nH]2)c1	-1.71%
C/C(=N\NC(=O)c1ccc2ccccc2c1)c1cccnc1	-15.4%
CCc1ccccc1OCC(=O)Nc1ccc(C)c(S(=O)(=O)N2CCCCCC2)c1	6.49%
CC(C)C(=O)Nc1nnc(Sc2ccc(N(C)C)cc2)s1	-14.1%
O=C(NCCCn1ccnc1)C1CCCN(S(=O)(=O)c2cc(Cl)ccc2Cl)C1 (stereo not given)	5.3%
CCOCCCNS(=O)(=O)Cc1ccccc1	-12.6%
Fc1ccc(CNCc2ccc(Br)cc2)cc1	-0.53%
